Source: PubChem BioAssay
The entries come from a sample that favours hits as a whole.
KDM5B inh: KDM5B demethylase inhibition | Q9UGL1 | KDM5B demethylase, FDH-coupled NADH fluorescence (FDH is formaldehyde dehydrogenase) | Potency, µM (titrated, usually from 57.7 µM), usual class: inhibitors | 220,000 tested, 2.6% active; active means well fitted inhibition curve with a large enough effect; further: 0% is about no effect; nearly all actives have a fitted effect of over 70% in size
Target sequence (Q9UGL1 whole entry, looked up): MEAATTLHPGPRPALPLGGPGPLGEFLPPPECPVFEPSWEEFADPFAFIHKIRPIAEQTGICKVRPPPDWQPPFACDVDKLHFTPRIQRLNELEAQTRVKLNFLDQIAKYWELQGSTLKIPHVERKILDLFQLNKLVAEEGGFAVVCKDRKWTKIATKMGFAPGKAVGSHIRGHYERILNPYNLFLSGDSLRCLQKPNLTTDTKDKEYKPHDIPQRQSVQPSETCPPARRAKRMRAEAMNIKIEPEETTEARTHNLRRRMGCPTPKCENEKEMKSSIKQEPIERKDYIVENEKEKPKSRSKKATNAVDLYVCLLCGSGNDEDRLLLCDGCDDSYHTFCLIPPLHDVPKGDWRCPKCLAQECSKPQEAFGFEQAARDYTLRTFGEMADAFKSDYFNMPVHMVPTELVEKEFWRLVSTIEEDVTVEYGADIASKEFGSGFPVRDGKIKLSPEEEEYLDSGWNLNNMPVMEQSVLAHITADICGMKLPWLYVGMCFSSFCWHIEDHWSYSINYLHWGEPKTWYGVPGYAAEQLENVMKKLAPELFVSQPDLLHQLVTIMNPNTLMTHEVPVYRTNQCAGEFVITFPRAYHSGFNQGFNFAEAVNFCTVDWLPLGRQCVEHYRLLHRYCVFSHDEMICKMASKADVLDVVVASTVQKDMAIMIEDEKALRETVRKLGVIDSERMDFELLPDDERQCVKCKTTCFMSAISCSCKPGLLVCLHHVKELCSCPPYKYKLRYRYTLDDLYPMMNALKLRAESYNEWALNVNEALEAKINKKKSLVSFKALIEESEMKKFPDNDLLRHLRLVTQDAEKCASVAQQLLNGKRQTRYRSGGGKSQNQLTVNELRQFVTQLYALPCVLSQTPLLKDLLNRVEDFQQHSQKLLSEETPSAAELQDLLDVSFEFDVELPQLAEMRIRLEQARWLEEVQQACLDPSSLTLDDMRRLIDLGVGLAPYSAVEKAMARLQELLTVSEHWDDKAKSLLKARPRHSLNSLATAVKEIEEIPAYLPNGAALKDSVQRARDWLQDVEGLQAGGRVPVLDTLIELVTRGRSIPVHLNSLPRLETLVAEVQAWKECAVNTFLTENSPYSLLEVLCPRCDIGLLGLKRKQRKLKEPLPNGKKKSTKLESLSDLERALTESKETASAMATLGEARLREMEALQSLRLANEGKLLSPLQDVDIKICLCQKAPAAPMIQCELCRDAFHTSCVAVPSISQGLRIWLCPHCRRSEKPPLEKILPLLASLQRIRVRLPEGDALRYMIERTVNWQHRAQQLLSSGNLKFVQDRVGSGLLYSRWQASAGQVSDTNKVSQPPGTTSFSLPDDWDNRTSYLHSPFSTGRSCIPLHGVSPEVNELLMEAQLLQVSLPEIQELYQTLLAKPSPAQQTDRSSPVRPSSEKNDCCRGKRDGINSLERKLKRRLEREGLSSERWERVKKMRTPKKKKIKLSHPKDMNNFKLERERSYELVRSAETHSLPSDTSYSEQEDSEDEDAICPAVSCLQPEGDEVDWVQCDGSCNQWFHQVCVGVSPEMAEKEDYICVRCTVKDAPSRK
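KDM5BΔAP (200 nM final) in 50 mM HEPES pH 7.5, 0.01% Tween-20 was preincubated 10 min at RT with compound over a concentration range. Substrate mix (H3K4me3 12.5 µM, α-KG 25 µM, Fe²⁺, ascorbate, NAD⁺, FDH) was added, and NADH fluorescence change over 30 min gave dose-response curves.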
An asterisk follows results filed as active; i = inactive. Potency means the concentration at half of the fitted maximal effect.

SMILES	KDM5B inh
COc1ccccc1-c1cc2c(ccn2C)c(C(=O)NCCc2ccccn2)n1	35.5µM*
C#CCNC(=O)c1nc(-c2cccnc2)c2cnccn12	i
O=C(NCCCN1CCOCC1)c1ccc(N2CCOCC2)c([N+](=O)[O-])c1	i
CC1CCc2c(sc3ncnc(N(C)CC(=O)N(C)C)c23)C1 (centres undefined)	i
CC(=O)N1CCN([C@H]2[C@@H]3OC[C@@H](O3)[C@@H](NC(=O)Nc3ccccc3)[C@@H]2O)CC1	i
COc1ccc(C(=O)Nc2ccc3c(c2)CN(Cc2ccc(OC)cc2OC)C(=O)C(C)O3)cc1 (centres undefined)	i
Cc1ccc2oc(-c3cccc(NC(=O)c4cccs4)c3C)nc2c1	i
O=C(Nc1ccc(-c2nnc3n2CCCC3)cc1)C1CCCCC1	i
COc1ccc(Cl)cc1-c1ccc2c(c1)C(=O)N1CCN(C(=O)c3cccs3)C[C@@H]1C(=O)N2	28.2µM*
C=CCNCc1ccccc1OC	i
COCCn1c(-c2cc(Cl)ccc2OC)n[nH]c1=S	i
Clc1ccc(Oc2ccc3nnnn3n2)c(Br)c1	i
COCCNC(=O)c1nc(-c2ccccc2OC)c2ccccn12	i
COc1cccc(-c2cc(C(=O)NCCc3cnc[nH]3)c3c(c2)N(C)CCO3)c1OC	28.2µM*
Cc1cc(C(=O)OC(C(=O)N(C)C)c2ccccc2)on1 (centres undefined)	i
Cc1nc(C(C)C)ncc1C(=O)N1CCC2(CCCN(C)C2=O)C1 (centres undefined)	i
COCc1ccc2c(c1)c(OC(C)(C)C(=O)Nc1cc(C)nn1C)nn2Cc1ccccc1	i
Cn1nc(C(=O)Nc2ccccc2C(=O)NC2CC2)c2ccccc2c1=O	i
Cc1csc(NC(=O)CCNC(=O)c2ccoc2)n1	i
CN(C)c1ccc(-c2nc(C3CC(=O)N(c4ccc(F)cc4)C3)no2)cc1 (centres undefined)	31.6µM*
Cc1ccc(-n2cnnc2SCC(=O)Nc2ccc(S(=O)(=O)N3CCCCCC3)cc2)c(C)c1	i
CCc1nnc(Cn2cnc3scc(-c4ccccc4)c3c2=O)o1	i
O=C(NC1CC1)c1ccc2cc[nH]c2n1	i
O=C(NC1CCc2nn(CC3CC3)c(=O)n2CC1)c1ccc[nH]c1=O (centres undefined)	28.2µM*
O=C(Nc1ccon1)c1cnc2n[nH]c(-c3ccccc3)c2n1	i
SMILES	KDM5B inh
Cc1cnc2c(S(=O)(=O)N(CC(C)C)C3CC3)cccc2c1	i
C[C@H](O)c1onc(-c2ccc(F)cc2)c1C(=O)N1CCCC1	i
O=C(OCc1cc(=O)n2nc(-c3cccs3)sc2n1)c1cccc(Cl)c1	i
O=C(NCCc1ccccc1)c1ccccc1NC(=O)C1CC1	i
O=C(Nc1ccc(F)c(Cl)c1)C1CCN(C(=O)c2ccc(F)cc2)CC1	i
Cc1ccc(C)c(OC(=O)c2ccc(CSc3ccc(Cl)cc3)cc2)c1C	i
CCOc1ccc(-c2cc3c(=O)n(CCNC(=O)Cc4ccccc4C)ccn3n2)cc1	22.4µM*
Cc1ccc(-c2csc(Nc3ccccc3)n2)cc1C	i
COc1cccc(Nc2ncc3c(n2)C(C)(C(=O)NCCN2CCOCC2)CC3)c1 (centres undefined)	i
COc1cccc(OC)c1OC(=O)c1ccc(C#N)cc1	i
COc1cc(NC(=O)C2c3ccccc3Oc3ccccc32)c(OC)cc1Cl	i
CCC1CCCCN1CCNC(=O)c1cc2c(s1)CN(C1CCCC1)C2 (centres undefined)	14.1µM*
O=C(c1ccc(F)cc1Cl)N1CCc2c(nc3cc[nH]n3c2=O)C1	28.2µM*
Cc1cccc(C(=O)NCC(=O)N2CCCCCCNC(=O)CC2c2ccccc2)c1 (centres undefined)	i
CNC(=O)c1ccc(I)cc1	i
Cc1cccc(OCCSc2nc3cc(S(=O)(=O)N(C)C)ccc3o2)c1	i
CCCNc1c(NC(=O)NCc2ccc(C)cc2)c(=O)oc2ccccc12	i
O=C(Nc1ccc(C(=O)N2CCCC2)cc1)c1cccc(C(F)(F)F)c1	i
CC(C)(C)c1ccc(/C=N/O)cc1	i
O=S(=O)(Cc1ccc(Cl)cc1)c1nc2ccccc2nc1N1CCCCC1	i
Cc1ccc(-c2ccc3nnc(CNC(=O)c4nccc5ccccc45)n3n2)cc1	31.6µM*
COc1cccc(-c2nc(N3CCOCC3)cc3c2CN(Cc2ccccc2)C3=O)c1OC	31.6µM*
CC(C)c1cc(CN(C)Cc2cn[nH]c2-c2ccc(F)cc2)no1	28.2µM*
Cc1nc2c(cnn2C(C)C)cc1C(=O)N(C)Cc1ccc(Cl)cc1Cl	i
O=C(N[C@@H]1CN(c2ccncn2)C[C@H]1CO)c1ccco1	i
SMILES	KDM5B inh
O=C(CCc1nc2ccccc2s1)N[C@H](c1ccccn1)C1CC(O)C1 (some centres undefined)	i
CCc1c(C)nc2n(c1=O)CN(CCCN(C)C)CN2c1ccccc1OC	i
CC(C)NC(=O)N1CCC2(CC1)CN(C(=O)Cc1csc(N)n1)Cc1ccccc1O2	i
O=C(Nc1cccc(-c2nnnn2C2CC2)c1)C1CCCC1	i
O=C(c1ccn[nH]1)N1CC(c2ncc3c(-c4cccc(C(F)(F)F)c4)nccn23)C1	i
CCOc1ccc(-n2c(C)nc3cc(C(=O)NCc4ccc(F)cc4)ccc32)cc1	i
COc1ccc(CN[C@H]2CS(=O)(=O)C[C@@H]2S(=O)(=O)c2ccc(F)cc2)cc1OC	i
CN(C)CCNC(=O)c1nc2nc(-c3ccccc3)c(-c3cccc(CO)c3)cc2n1C	10µM*
COc1cccc(OCc2nnc(C(=O)N3CCC[C@@H]3c3nc4ccccc4[nH]3)n2-c2ccccc2)c1OC	i
COCCn1c(COc2ccccc2-c2ccccc2)nnc1SC(F)F	i
CN(C)C[C@@H]1CN(c2ccncn2)C[C@H]1NC(=O)c1cccn1C	i
COc1cccc(N2CC(C(=O)NCC3CC3)NC2=O)c1 (centres undefined)	i
COc1ccc(C2=C(C)C(N3CCC(C(=O)NC4CCCCC4)CC3)=NS2(=O)=O)cc1	i
Cc1ccc(S(=O)(=O)NCC2CN(Cc3ccccc3)CCO2)c(Br)c1 (centres undefined)	i
O=C(Nc1ccc(CSc2ccccc2)cc1)c1ccc(F)cc1	i
Cc1ccc2oc(=O)cc(N3CCOCC3)c2c1	i
O=C(O)Cn1ncc(=O)c2ccccc21	i
C=CCNC(=O)N[C@H]1CO[C@H]2[C@@H]1OC[C@@H]2Nc1nccc(-c2ccccc2OC)n1	28.2µM*
Cc1nc2c(s1)C[C@]1(C)CCC([C@H](C)C(=O)N3CCOCC3)[C@H](O)[C@H]1[C@@H]2C (some centres undefined)	i
